Data: PubChem BioAssay
For part of these data: Results with a measured potency or affinity are listed apart. Activity calls are given as the source filed them.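 How the source made its calls, unless noted: active means fitted half-maximal concentration within the tested dose range, moderate curve steepness, a statistically real signal drop, and little compound fluorescence or tag-binding interference; inactive means the rest.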

Experiments:
[1] = target: Cell division control protein 42 homolog (Homo sapiens) (UniProt P60953); assay: activated mutant Cdc42 GTP-binding inhibitors, dose response, biochemical, multiplex bead flow cytometry, Bodipy-FL-GTP (AID 1333)
Chain of Cell division control protein 42 homolog (Homo sapiens) (P60953 whole entry, looked up): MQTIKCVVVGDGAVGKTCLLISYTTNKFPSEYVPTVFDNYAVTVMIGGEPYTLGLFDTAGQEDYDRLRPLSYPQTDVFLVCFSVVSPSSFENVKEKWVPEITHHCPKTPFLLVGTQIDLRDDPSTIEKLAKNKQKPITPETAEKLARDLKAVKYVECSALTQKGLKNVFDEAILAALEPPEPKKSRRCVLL

[2] = target: Cell division control protein 42 homolog (Homo sapiens) (UniProt P60953); assay: wildtype Cdc42 GTP-binding inhibitors, dose response, biochemical, multiplex bead flow cytometry, Bodipy-FL-GTP (AID 1334;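 active means fitted half-maximal concentration within the tested range, moderate curve steepness, significant signal drop, and little compound fluorescence or bead-linkage interference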); details: bead-based flow cytometry, Bodipy-FL-GTP binding to GST-Cdc42; at 100 µM (top of the series) unless noted
[3] = target: GTPase HRas (Homo sapiens) (UniProt P01112); assay: inhibitors of GTP binding to wildtype Ras, dose response, biochemical, multiplex bead flow cytometry (AID 1335;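 active means fitted half-maximal concentration within 10 nM to 100 µM, steepness 0.5 to 2, significant signal drop, low assay interference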); details: bead-based flow cytometry, Bodipy-GTP binding to GST-Ras; at 100 µM (top of the series) unless noted
Chain of GTPase HRas (Homo sapiens) (P01112 whole entry, looked up): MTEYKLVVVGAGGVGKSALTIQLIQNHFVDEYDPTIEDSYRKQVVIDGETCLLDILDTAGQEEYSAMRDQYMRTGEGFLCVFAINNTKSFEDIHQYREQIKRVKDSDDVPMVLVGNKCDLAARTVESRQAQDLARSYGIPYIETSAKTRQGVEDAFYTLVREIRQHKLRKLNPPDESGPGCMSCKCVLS

[4] = test system: Ras-related protein Rab-7a (dog), GTP binding; assay: Rab7 GTP binding inhibitors, potency, dose response, biochemical, wildtype, multiplex bead flow cytometry (AID 1336; call rule not given here)
[5] = target: Ras-related C3 botulinum toxin substrate 1 (Homo sapiens) (UniProt P63000); assay: wildtype Rac1 GTP binding inhibitors, dose response, biochemical, multiplex bead flow cytometry (AID 1340;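 active means dose curve with midpoint inside tested range, moderate steepness, plateau gap beyond fit error, low compound glow and bead-link interference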); details: GST-Rac1 beads, Bodipy-FL-GTP binding; at 100 µM (top of the series) unless noted
[6] = target: GTPase HRas (Homo sapiens) (UniProt P01112); assay: activated Ras mutant GTP binding inhibitors, dose response, biochemical, multiplex bead flow cytometry (AID 1341;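 active means dose-response curve with midpoint inside the tested range, moderate steepness, significant amplitude and little compound fluorescence or bead-attachment interference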;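 further: GST-tagged constitutively activated Ras mutant immobilized on beads and multiplexed with other GTPases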)

Row | SMILES | outcome [1] | fluorescence, percent of control (lower = inhibition) [2] | GTP binding, percent of control [3] | outcome [4] | GTP binding signal, raw median fluorescence (lower = inhibition) (MCF (arbitrary fluorescence units)) [5] | outcome [6]
1 | Nc1nc2c(c(=O)[nH]1)C(c1cccc3ccccc13)C1=C(N2)c2ccccc2C1=O (stereo not given) | inactive | 31% | 75.5% | inactive | 204 | inactive
2 | CC1(C)Cc2c(sc3c2C2=NCCN2C=N3)CS1 | inactive | 38.3% | 86.3% | inactive | 280 | inactive
3 | COc1cccc2c(SCC(=O)N/N=C/c3ccc(O)c(O)c3)cc(C)nc12 | inactive | 27.5% | 60.2% | inactive | 119 | inactive
4 | COc1ccc(C2=Nn3c(nnc3-c3ccccc3)SC2)cc1OC | inactive | 37.5% | 86% | inactive | 214 | inactive
5 | Cc1ccccc1CNCc1ccc(C(=O)O)s1 | inactive | 61.7% | 87% | inactive | 32.5 | inactive
6 | COc1ccccc1CNCc1ccc(C(=O)O)s1 | inactive | 64.5% | 87.8% | inactive | 33.8 | inactive
7 | CCCCCOC(=O)c1ccccc1C(=O)O | inactive | 134% | 220% | inactive | 275 | inactive
8 | COC(=O)c1cn(CCOc2ccc(C)cc2)c2ccccc12 | inactive | 37% | 84.4% | inactive | 175 | inactive
9 | Cc1ccc(C(=O)OCc2nnc(-c3ccc(Br)cc3)o2)cc1 | inactive | 31.8% | 78.1% | inactive | 241 | inactive
10 | Cc1nn(-c2ccc(F)cc2)c(Cl)c1/C=C(\CC(=O)O)c1nc2ccccc2s1 | inactive | 77.1% | 127% | inactive | 160 | inactive
11 | Cc1cc(-c2n[nH]c(=S)n2/N=C/c2cccc([N+](=O)[O-])c2)n[nH]1 | inactive | 35% | 51% | inactive | 102 | inactive
12 | COc1cc2nc(=S)n(CCCN3CCOCC3)c(N)c2cc1OC | inactive | 38.1% | 79.4% | inactive | 151 | inactive
13 | CCC(/C=C1\Sc2ccc(OC)cc2N1CCO)=C\c1sc2ccc(OC)cc2[n+]1CCO | inactive | 22.6% | 46.8% | inactive | 187 | inactive
14 | O=C(N/N=C/c1ccc(-c2ccccc2[N+](=O)[O-])o1)c1cncc(Br)c1 | inactive | 44.2% | 55.2% | inactive | 150 | inactive
15 | O=C(O)c1c(C(F)(F)F)ccnc1NCc1ccccc1 | inactive | 61.8% | 224% | inactive | 57.2 | inactive
16 | COc1ccc(CNc2nc3ccccc3n2Cc2ccc(C)cc2)cc1OC | inactive | 73% | 73.9% | inactive | 343 | inactive
17 | COc1ccc(CCNc2cc(=O)[nH]c(N)n2)cc1 | inactive | 34.1% | 48.2% | inactive | 94.3 | inactive
18 | Cn1c(=O)c2cc(S(=O)(=O)NCCC(=O)NCc3ccccc3Cl)ccc2n(C)c1=O | inactive | 64% | 109% | inactive | 122 | inactive
19 | COCCCNc1nc(=S)[nH]c2cc(OC)c(OC)cc12 | inactive | 32.5% | 41.5% | inactive | 99 | inactive
20 | CCC(C)N1C(=O)/C(=C/c2c(NCCCOC(C)C)nc3c(C)cccn3c2=O)SC1=S (stereo not given) | inactive | 130% | 136% | inactive | 244 | inactive
21 | Cc1c(C(=O)N2CCc3ccccc3C2)oc2ccc(S(=O)(=O)N3CCCCCC3)cc12 | inactive | 56.2% | 76% | inactive | 274 | inactive
22 | C=CCc1ccccc1OCC(O)CN1CCN(C(=O)OCC)CC1 (stereo not given) | inactive | 48.3% | 60.5% | inactive | 194 | inactive
23 | O=C(CSc1ccc2nnc(-c3cccs3)n2n1)N1CCCC1 | inactive | 33% | 74.6% | inactive | 178 | inactive
24 | O=S(=O)(Nc1ncn[nH]1)c1ccc2ccccc2c1 | inactive | 62.3% | 70.5% | inactive | 224 | inactive
25 | O=C(O)c1ccc(COc2cccc3ccccc23)o1 | inactive | 58.3% | 89.1% | inactive | 31.9 | inactive
26 | COc1ccc(/C=C(/C#N)C(=O)Nc2ccc(O)cc2)cc1C(=O)O | inactive | 29.4% | 74.4% | inactive | 177 | inactive
27 | COc1ccc2nc(C)cc(SCC(=O)N/N=C/c3ccc(O)c(O)c3)c2c1 | inactive | 35% | 75.8% | inactive | 164 | inactive
28 | CN1CCN(c2ccccc2NC(=O)c2ccc(-c3cccc([N+](=O)[O-])c3)o2)CC1 | inactive | 40.2% | 93.9% | inactive | 308 | inactive
29 | COc1ccc2o/c(=N/NC(=O)c3cccs3)c(C(N)=O)cc2c1 | inactive | 28.1% | 64.4% | inactive | 160 | inactive
30 | COc1cccc(/C=C2\SC(=S)N(NC(=O)c3ccncc3)C2=O)c1 | inactive | 26.6% | 63.7% | inactive | 116 | inactive
